Values joined by “and” are separate entries in the source; they are usually repeats but may differ in a detail not shown here. Equal values may be shown once. Active and inactive are the calls of the source.
Experiments:
Albumin (Bos taurus) = Albumin (Bos taurus) (UniProt P02769); test: bovine serum albumin binders on microarray, profiling panel, artefact control for SMM control protein annotation, biochemical, small-molecule microarray, Alexa647 label, 635/667 nm fluorescence (AID 1118); details: BSA-A647 binding, fluorescence 635 nm, higher = more signal;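 further: score merges 667 nm emission intensity and signal-to-noise per printed compound spot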
[1] = small-molecule microarray binders of probe aXIP, primary screen, biochemical, NeuroSMM set, 635/667 nm fluorescence (AID 1119); details: higher = more signal, called active from +8 up or from −8 down;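 further: probe is the protein aXip251-270 applied at 1 µg/mL to compound-printed slides; binding of probe to printed compounds measured as 667 nm fluorescence plus signal to noise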
[2] = small-molecule binders of probe aNOTCH3, primary screen, biochemical, small-molecule microarray, 635/667 nm fluorescence (AID 1120); details: higher = more signal;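 further: probe is a biotin-tagged antibody raised against NOTCH3 rather than NOTCH3 protein; score merges spot fluorescence near 667 nm with spot signal to noise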
[3] = small-molecule binders of probe aNOTCH2, primary screen, biochemical, small-molecule microarray, 635/667 nm fluorescence (AID 1121); details: higher = more signal;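 further: score merges feature fluorescence read at 667 nm with its signal to noise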
[4] = biological target: Carbonic anhydrase 2 (Homo sapiens) (UniProt P00918); test: CAII small-molecule binders, profiling panel, biochemical, small-molecule microarray, Alexa647-labelled CAII (AID 1122); details: CAII-A647 binding fluorescence, higher = more signal
[5] = COS7 lysate on small-molecule microarray, probe aHis, 635 nm (AID 1123); details: COS7 cell lysate, fluorescence, higher = more signal;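 further: z-score combines 667nm fluorescence intensity with signal-to-noise per printed compound spot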
[6] = compound binding in COS7 lysate, probe aLAP1, primary screen, cell lysate, small-molecule microarray (AID 1124); details: probe aLAP1, fluorescence, higher = more signal;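 further: lysate comes from COS7 cells expressing LAP1 and is applied at 0.3 µg/mL; score merges spot fluorescence near 667 nm with signal-to-noise over triplicate slides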
Sam68 (KHDRBS1) = test: Sam68 small-molecule binders, primary screen, biochemical, small-molecule microarray, 635 nm fluorescence (AID 1125); details: small-molecule microarray binding, higher = more signal;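 further: score merges 667 nm channel intensity with signal to noise over triplicate slides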
[7] = test system: Chordin-like protein 2 (CHRDL2); test: CHRDL2 small-molecule binders, primary screen, biochemical, small-molecule microarray, 635 nm fluorescence (AID 1126); details: small-molecule microarray binding, fluorescence 635 nm; higher = more signal;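 further: printed compound slides probed with Chrdl2 protein at 4 µg/mL for 1 h at 4 C; score merges 667 nm emission intensity with signal to noise over three replicate slides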
[8] = biological target: Concanavalin-A (Canavalia ensiformis) (UniProt P02866); test: ConA small-molecule binders, primary screen, artefact control for SMM control protein annotation, biochemical, small-molecule microarray, Alexa647 label, 635 nm (AID 1127); details: ConA-A647 binding fluorescence, higher = more signal;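 further: z combines 667 nm emission intensity with signal-to-noise across three replicate slides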
Concanavalin-A (Canavalia ensiformis), sequence (P02866 whole entry, looked up): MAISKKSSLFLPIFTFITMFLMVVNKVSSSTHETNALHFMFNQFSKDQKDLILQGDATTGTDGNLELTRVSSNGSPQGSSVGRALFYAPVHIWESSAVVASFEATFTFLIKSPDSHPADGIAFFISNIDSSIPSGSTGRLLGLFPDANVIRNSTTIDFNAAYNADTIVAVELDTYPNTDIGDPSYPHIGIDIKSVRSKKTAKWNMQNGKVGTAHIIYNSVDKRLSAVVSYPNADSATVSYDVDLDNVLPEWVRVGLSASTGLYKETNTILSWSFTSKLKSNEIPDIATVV

Albumin (Bos taurus), sequence (P02769 whole entry, looked up): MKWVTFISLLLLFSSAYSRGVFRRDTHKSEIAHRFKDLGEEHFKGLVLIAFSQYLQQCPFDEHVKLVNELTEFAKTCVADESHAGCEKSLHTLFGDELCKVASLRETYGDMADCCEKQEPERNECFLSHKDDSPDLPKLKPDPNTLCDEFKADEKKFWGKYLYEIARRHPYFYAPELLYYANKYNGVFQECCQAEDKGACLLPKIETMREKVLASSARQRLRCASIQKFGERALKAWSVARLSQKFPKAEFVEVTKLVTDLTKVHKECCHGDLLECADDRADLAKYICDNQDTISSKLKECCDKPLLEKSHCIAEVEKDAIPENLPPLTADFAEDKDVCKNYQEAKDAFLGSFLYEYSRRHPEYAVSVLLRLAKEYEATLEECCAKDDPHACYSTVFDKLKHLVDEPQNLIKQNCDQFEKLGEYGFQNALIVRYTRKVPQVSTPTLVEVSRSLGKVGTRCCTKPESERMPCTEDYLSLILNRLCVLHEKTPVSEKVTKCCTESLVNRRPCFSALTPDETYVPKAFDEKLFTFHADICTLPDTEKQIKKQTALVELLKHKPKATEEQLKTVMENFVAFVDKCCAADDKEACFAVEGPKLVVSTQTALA

| Compound | composite z-score (Albumin (Bos taurus)) | composite Z-score [1] | composite z-score [2] | composite z-score [3] | composite z-score [4] | composite z-score [5] | composite z-score [6] | composite z-score (Sam68 (KHDRBS1)) | composite z-score [7] | composite z-score [8] |
| --- | --- | --- | --- | --- | --- | --- | --- | --- | --- | --- |
| CCOC(=O)C[C@H]1[C@H](OC(=O)c2ccccc2-c2ccccc2)[C@@H](NC(=O)Cc2ccc(OC)cc2)c2cc(OCCCO)ccc2N1C(=O)Cc1ccc(OC)cc1 | 0.56 and -0.0815 | 0.376 (inactive) and -0.265 (inactive) | 0.23 and 0.0762 | 0.0922 and -0.189 | 0.285 and -0.324 | 0.324 and 0.46 | 0.621 and -0.153 | 0.821 and -0.28 | -0.362 and -0.24 | 0.712 and -1.55 |
| CCOC(=O)c1ccc(NC(=O)O[C@H]2[C@H](OC(=O)Nc3ccccc3)[C@H](OC(=O)Nc3ccccc3)[C@@H](OC)O[C@@H]2CO)cc1 | 0.783 and 0.754 | 1.13 (inactive) and 0.14 (inactive) | 0.583 and 0.228 | 0.121 and -0.0858 | 0.46 and 0.771 | 2.66 and 2.3 | 0.708 and 1.11 | 1.31 and 1.3 | 0.292 and 0.142 | 1.19 and 1.15 |
| C=C[C@H](OC)[C@@H](O)c1ccc(OCCO)cc1 | -1.69 and -0.599 | 0.459 (inactive) and -0.239 (inactive) | -0.437 and -0.465 | -0.248 and -0.242 | 0.934 and 0.835 | -0.358 and -0.494 | 0.581 and -0.234 | -0.924 and -0.595 | -2.3 and -0.674 | -2.17 and -0.715 |
| C=C[C@@H](OC)[C@H](O)c1ccc(OC)c(O)c1 | 0.346 and 0.226 | 0.767 (inactive) and -1.19 (inactive) | -0.0044 and -0.521 | -0.0212 and -0.163 | -0.189 and 0.232 | -0.0302 and 0.043 | -0.37 and -0.649 | 0.043 and -0.955 | 1.11 and -0.52 | -0.847 and -1.4 |
| CN1C(=O)C2CC=C([C@H]3Oc4ccccc4S(=O)(=O)N4CCC[C@@H]34)CC2C1=O (stereo not given in full) | -0.75 and -0.505 | 0.183 (inactive) and -0.213 (inactive) | -0.182 and -0.173 | -0.14 and -0.084 | -0.296 and -0.322 | -0.616 and -0.564 | 0.892 and -0.263 | -1.08 and -1.56 | -0.144 and 0.153 | -0.476 and -1.05 |
| C=CC[C@@H](O)c1ccc(O)c(F)c1 | 0.27 and 0.242 | 0.276 (inactive) and 0.895 (inactive) | -0.478 and -0.553 | -0.214 and -0.196 | 0.818 and 0.758 | -0.301 and -0.323 | -0.0711 and -0.495 | -0.601 and -0.896 | -1.22 and -1.15 | -1.51 and -1.15 |
| COCn1c2ccccc2c2nnc(C(C)=O)nc21 | -0.565 and -0.0926 | -0.158 (inactive) and -0.123 (inactive) | -0.0647 and 0.106 | -0.131 and -0.126 | 0.158 and -0.258 | -0.0769 and 0.263 | 0.325 and 0.155 | 0.132 and 0.584 | 0.488 and 0.54 | 0.133 and -0.0846 |

— PubChem BioAssay
